Test results as given in the supplement of paper PMC12636033.
± gives the standard deviation of the averaged measurements. Over roughly 33,000 sequences, “E-score (rank enrichment, -0.5 to 0.5)” has its median near -0.0075; the highest 2% begin near 0.23. The sample as a whole holds a higher share of the highest values than the screen did.

Each sequence was assayed on WT Max(13-93) synthetic (M65Nle) (assay: PBM 8-mer E-score (E-score (rank enrichment, -0.5 to 0.5)); higher = stronger preferential binding).
Method: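 Protein binding microarray (universal PBM chip covering all 10-mers in fixed probe flanks) with chemically synthesized human Max(13-93) bHLH-LZ analogs (not full-length Max) bearing noncanonical residues (hArg, Tha, Aib, Nle at 65) and aromatic Cys staples. Read-out per 8-mer (and its reverse complement): E-score (rank-based enrichment, -0.5 to 0.5) and Z-score of median probe intensity.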

Sequence | PBM 8-mer E-score
AGAATAAA | 0.262 ± 0.034
AACCATTG | 0.0448 ± 0.0034
TGCTGTAA | 0.00145 ± 0.0042
AGATGGCC | -0.092 ± 0.12
ATGTGTCA | 0.175 ± 0.069
AATATTAT | 0.285 ± 0.026
CATAATAA | 0.114 ± 0.18
ATGGTAAC | 0.159 ± 0.045
AACGCGGC | -0.0617 ± 0.052
AGATACAT | 0.245 ± 0.022
CATAAATA | 0.313 ± 0.0091
GGTTTAAA | 0.233 ± 0.043
AACAACAC | 0.248 ± 0.025
ATATTTAC | 0.23 ± 0.07
ACAGTATA | 0.134 ± 0.0089
ATATTATC | 0.138 ± 0.011
AAATCCAC | 0.116 ± 0.058
ACCTATTG | 0.157 ± 0.01
GACATAAC | 0.17 ± 0.0081
AAAACATA | 0.0863 ± 0.034
ACTTGGTC | 0.0597 ± 0.089
TACGTGAA | 0.0446 ± 0.099
AAAAGAGT | 0.0215 ± 0.025

Sequence | PBM 8-mer E-score
GTGCATCA | 0.0702 ± 0.089
AAACATGA | 0.187 ± 0.041
AGTTATTA | 0.245 ± 0.038
ATTTAAAC | 0.263 ± 0.046
CCGTTTCG | -0.0232 ± 0.051
CGCTAAGC | -0.187 ± 0.092
TGAGATCA | -0.0342 ± 0.1
CAAGAATA | 0.13 ± 0.035
AATGTAAA | 0.278 ± 0.0039
ACAATGTC | 0.108 ± 0.095
AGGGAGTC | -0.0877 ± 0.012
AATAAAAT | 0.144 ± 0.068
CATGCAAC | 0.287 ± 0.054
AAGGCTCC | -0.199 ± 0.056
ATGACAGG | 0.0387 ± 0.051
ATTTCGTC | 0.242 ± 0.011
CCAATTCG | 0.00099 ± 0.067
CAGAGGTA | 0.0024 ± 0.058
ATACCACC | 0.121 ± 0.028
ATTAAGTC | 0.2923 ± 0.0026
CCGGCACG | -0.00989 ± 0.099
AGTGACCA | -0.0103 ± 0.17
GTCCTTAA | 0.063 ± 0.0053

Sequence | PBM 8-mer E-score
CACTACAG | -0.123 ± 0.011
ATGGACAA | 0.0228 ± 0.022
GATAAACA | 0.138 ± 0.13
GACATGGA | -0.0676 ± 0.069
ATACGCAC | 0.0776 ± 0.052
AACACAGG | -0.0563 ± 0.091
CCCGTGTA | 0.183 ± 0.1
TATATAAA | 0.196 ± 0.099
ATATTCAC | 0.234 ± 0.022
CGCGGCCA | -0.0571 ± 0.036
AAGTGGTG | -0.0214 ± 0.11
ACGCCAGT | -0.159 ± 0.098
CATGTGGC | 0.3003 ± 0.0019
AATCGATC | -0.232 ± 0.024
TGGGACAA | 0.233 ± 0.12
CCATGTAG | 0.14 ± 0.045
GCCAACGA | -0.0918 ± 0.043
AAAAAATA | 0.246 ± 0.022
TGTAAAAA | 0.248 ± 0.099
GCGGTACC | -0.176 ± 0.019
CGTATTCA | -0.00816 ± 0.064
CGTGTCTC | 0.201 ± 0.035
CTGCGAAC | -0.0246 ± 0.099

Sequence | PBM 8-mer E-score
CGAATAAA | 0.0742 ± 0.027
CAGTGTCG | -0.18 ± 0.018
AGGGTGCC | -0.11 ± 0.043
CATTAGTA | 0.0683 ± 0.015
ATCACGCC | 0.0823 ± 0.14
GCCGAAGC | -0.212 ± 0.034
ATGACACA | 0.236 ± 0.042
GCGTTATA | 0.108 ± 0.025
AATGAATC | -0.141 ± 0.014
ATGAATGC | 0.114 ± 0.14
CGCAGCCA | -0.117 ± 0.093
CTGTTGCA | 0.0892 ± 0.013
CGACGCAA | -0.157 ± 0.015
AAGAACTA | 0.204 ± 0.045
GATACCAC | 0.0906 ± 0.0058
ACGCCCTC | 0.0691 ± 0.11
AAGACACG | 0.246 ± 0.021
GACGTGAA | -0.138 ± 0.057
TGTACGAA | 0.0875 ± 0.095
CCAAAACC | 0.0915 ± 0.13
CATGTTGG | 0.156 ± 0.063
AACCACGA | 0.198 ± 0.016
AGTATCTA | 0.253 ± 0.022

Sequence | PBM 8-mer E-score
GCTTCCCA | -0.0247 ± 0.11
ACATGTAG | 0.329 ± 0.031
AGGGAGCC | -0.227 ± 0.056
CCGACACA | -0.052 ± 0.075
AAAGACAA | 0.2 ± 0.078
ACATATAA | 0.309 ± 0.078
ATATGTTG | 0.0792 ± 0.065
GATTATAA | 0.134 ± 0.066
AATGCATC | 0.163 ± 0.044
AAACACAC | 0.132 ± 0.011
ATAATACA | 0.265 ± 0.036
GTTAATTA | 0.13 ± 0.14
ATGGCGAA | 0.104 ± 0.068
AACCGTTC | -0.064 ± 0.11
AATATACT | 0.104 ± 0.069
AATTATCG | 0.132 ± 0.064
CCGCTCGC | -0.0861 ± 0.086
AGAATCGG | -0.25 ± 0.048
AGGCCAAA | -0.0704 ± 0.025
